According to PubChem BioAssay (NCI):
About 83,000 compounds went through this panel and 20% of them were active in at least one assay; those are over-represented in the sample as a whole.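 Interpretation: 100, growth as untreated; towards 0, rising growth inhibition; 0, no net growth; 0 to -100, cell death. Compounds scoring below 10 were considered active.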 Values without a mark were called inactive. Calls of active or inactive are those of the source.

Columns and labels:
Assay in all cases: NCI-60 one-dose screen, 48 h (100 = growth as untreated, 0 = no growth, -100 = all killed)
Conditions in all cases: 10 µM unless noted
NCI-H23 lung = tested on: NCI-H23 lung
NCI-H226 lung = tested on: NCI-H226 lung
NCI-H322M lung = tested on: NCI-H322M lung
HOP-62 NSCLC = tested on: HOP-62 NSCLC
NCI-H460 lung = tested on: NCI-H460 lung
HOP-92 NSCLC = tested on: HOP-92 NSCLC
NCI-H522 lung = tested on: NCI-H522 lung
A549/ATCC NSCLC = tested on: A549/ATCC NSCLC
786-0 renal = tested on: 786-0 renal
COLO 205 colon = tested on: COLO 205 colon

Row | SMILES | growth (NCI-H23 lung) [%] | growth (NCI-H226 lung) | growth (NCI-H322M lung) | growth (HOP-62 NSCLC) | growth (NCI-H460 lung) | growth (HOP-92 NSCLC) | growth (NCI-H522 lung) | growth (A549/ATCC NSCLC) | growth (786-0 renal) | growth (COLO 205 colon)
1 | O=C1c2c(c3c4ccccc4[nH]c3c3ccc4ccccc4c23)C(=O)N1CCN1CCNCC1 | 72.4 | 76% | 89.2% | 61.3% | -69.2% (active) | 78.3% | 66.2% | -21% (active) | 79.7% | 79.1%
2 | O=C(Nc1nc2ccccc2s1)c1ccc(F)cc1 | 89.9 | 92.7% | 92.5% | 106% | 69.2% | 78.7% | 92.2% | 98.4% | 108% | 118%
3 | CN1CCN(c2cc(Nc3cc(C4CC4)[nH]n3)nc(Nc3ccc(CC(=O)NCc4cccc(F)c4)cc3)n2)CC1 | 23.2 | 3.21% (active) | 20.5% | 8.32% (active) | 13% | -15.6% (active) | 61.2% | 24.3% | 18.3% | -54.9% (active)
4 | O=C(Nc1ccc(Oc2cccc(Cl)c2)c(Cl)c1)c1cccnc1 | 47.9 | 54.3% | 47.1% | 38% | 22.2% | 61.3% | 27.3% | 36.8% | 39.2% | 15.4%
5 | CN(C)CCNC(=O)c1ccc(-c2nc3ccc4[nH]ncc4c3c3c2C2CCC3C2)cc1 (stereo not given) | 32.2 | 49.3% | 58.8% | 46.6% | 11.8% | 101% | -28.8% (active) | 14.2% | 28.3% | 18.6%
6 | CC(=O)N1N=C(c2ccc(Nc3nc(Nc4ccccc4)nc(Nc4ccccc4)n3)cc2)CC1c1cccc([N+](=O)[O-])c1 (stereo not given) | 94.6 | 113% | 96.2% | 78.8% | 107% | 56.8% | 104% | 93.3% | 89.9% | 88.1%
7 | COc1ccc(/C=C/C(=O)c2cccc(OCCCCOc3cccc(C(=O)/C=C/c4ccc(OC)c(OC)c4)c3)c2)cc1OC | 54.5 | 57.5% | 87.3% | 72.8% | 80.5% | 55.3% | 64.4% | 78% | 89.8% | 112%
8 | COc1ccc2c(c1)CC[C@H](O)/C2=C/c1cc(OC)c(OC)c(OC)c1 | 30.3 | 40.8% | 60.5% | 34.9% | 4.68% (active) | 5.25% (active) | -19.2% (active) | 13.7% | 16.1% | -48.8% (active)
9 | N#Cc1c(-c2ccccc2)[nH]c2ncc(-c3ccccc3)n2c1=O | 76.9 | 86.3% | 88.6% | 75.6% | 91.1% | 80.7% | 76.9% | 90.6% | 92.3% | 94.7%
10 | O=C(N(c1ccccc1)c1ccccc1)n1cc(I)c2nc(Cl)nc(Cl)c21 | 72.6 | 71.8% | 92.6% | 43.9% | 43.8% | 71.8% | 3.35% (active) | 60.2% | 57.7% | 79.4%
11 | Nc1c(C(=O)Nc2ccncc2)sc2nc3c(cc12)C(O)CCC3 (stereo not given) | 93.3 | 90.2% | 84.1% | 98.7% | 102% | 88.2% | 78.8% | 91.9% | 93.8% | 113%
12 | O=C1NC(=O)C(Cc2ccc(OCc3ccc(-c4ccc(Cl)cc4Cl)cc3)cc2)S1 (stereo not given) | 46.9 | 74.5% | 90.8% | 66.4% | 58.5% | 53.7% | 26.8% | 39.4% | 63.8% | 90.4%
13 | CCCNc1nc2ccccc2c2c1S(=O)(=O)c1ccc(Cl)cc1C2=O | 24.7 | 34.7% | 32.7% | 9.66% (active) | 5.29% (active) | -27.2% (active) | -81.3% (active) | 19.6% | 13.9% | -9.19% (active)
14 | CN1C(=O)/C(=C\c2nc([P+](c3ccccc3)(c3ccccc3)c3ccccc3)c(N3CCOCC3)o2)SC1=S | 81.6 | 106% | 91.2% | 97.9% | 97.6% | -33.6% (active) | 93.6% | 86.1% | 97.5% | 88.1%
15 | COc1ccc(-c2ccc(-c3ccc(C(=N)N)cc3)s2)cc1Cl | 61.4 | 92.8% | -35.5% (active) | 34.5% | -66.4% (active) | 75.8% | -36.1% (active) | -48.2% (active) | -83.1% (active) | -36.1% (active)
16 | CNc1nnc2n(-c3ccccc3)c(=O)c3cnn(-c4ccccc4)c3n12 | 95.8 | 93.6% | 100% | 64.7% | 106% | 78.3% | 41.8% | 64.4% | 74.7% | 84.7%
17 | COC(=O)/C=C1/SC(=Nc2ccc(C(F)(F)F)cc2)N(CCc2c[nH]c3ccc(O)cc23)C1=O | 18.6 | 1.54% (active) | 6.96% (active) | -26.6% (active) | -60% (active) | -54% (active) | -40.6% (active) | 18.1% | -59.5% (active) | -58.9% (active)
18 | Nc1n[nH]c2cccc(C#Cc3cccc(C(=O)Nc4cc(C(F)(F)F)cc(C(F)(F)F)c4)c3)c12 | 73.8 | 42.7% | 96.7% | 93.8% | 76.5% | 36.9% | 35.1% | 80.4% | 103% | 81%
19 | CC(C)=CCCC(C)c1ccc(C)c2c1OCN(CCCCCO)C2 (stereo not given) | 91.3 | 98.4% | 102% | 92.5% | 81.1% | 27.7% | -1.75% (active) | 82.5% | 69.5% | 90%
20 | CC/C(=C(/c1ccc(Cl)cc1)c1ccc(OCCN2CCCCC2)cc1)c1ccc(OC)cc1 | 50.8 | 81.3% | 81% | 86.8% | 32% | 57% | 65.1% | 56.1% | 52% | 40.4%
21 | CSc1nc(N)c(NS(=O)(=O)c2ccc(C(C)=O)cc2)c(=O)[nH]1 | 95.5 | 103% | 100% | 105% | 103% | 103% | 99.6% | 102% | 78.9% | 98.6%
22 | COc1cc2cc(NCc3cccc(Cl)c3)nc(C)c2cc1OC | 22.6 | 35.8% | 37.4% | 51.4% | 22.7% | 57.8% | 18.3% | 41.3% | 39.9% | 31.6%
23 | CCC(=O)Oc1ccc(-c2ccccc2)cc1Br | 101 | 96.1% | 111% | 104% | 98.8% | 87.7% | 108% | 105% | 105% | 109%
24 | O=C(Nc1nc(-c2ccc(Cl)cc2)nc2c1sc(=S)n2-c1ccccc1)C(F)(F)F | 49.2 | 23.7% | 49.4% | 9.09% (active) | 13.6% | -4.79% (active) | 25.2% | 19.5% | -72.1% (active) | 21%
25 | CCOc1ccccc1Cn1ccnc1CCc1c(Cl)c(O)cc(O)c1C(=O)OC | 95.4 | 102% | 83% | 85.9% | 104% | 90.4% | 76.2% | 87.7% | 101% | 102%
26 | CN(C)c1ccc(-c2c(C#N)c(N)nn2C(=O)c2ccc(NC(=O)c3ccccn3)cc2)cc1 | 96.5 | 98.2% | 96.7% | 94.3% | 94.2% | 94.9% | 91.4% | 96.1% | 96% | 104%
27 | Cc1c[n+](Cc2ccc3ccccc3c2)cn1Cc1ccc2ccccc2c1 | 27.7 | 31.8% | 65.7% | 33.2% | 21.9% | -20.9% (active) | -17.9% (active) | 60.5% | 41% | -78.7% (active)
